# BoNT-A LC inh2 = BoNT/A light chain protease inhibitors, primary screen, biochemical, flow cytometry, MLPCN library. Botulinum neurotoxin type A light chain protease (Clostridium botulinum A str. ATCC 3502). multiplex microsphere protease substrate cleavage. inhibition, % at 10 µM. actives 0.17% (n = 360,000). AID 588499, 2011; also: plate controls were buffer without enzyme for full effect and enzyme alone for no effect
# BoNT-F LC inh = BoNT/F light chain protease inhibitors, primary screen, biochemical, flow cytometry, MLPCN library. Botulinum neurotoxin type F light chain protease (Clostridium botulinum). Multiplex microsphere protease cleavage assay. inhibition, % at 10 µM. actives 0.22% (n = 360,000). AID 588497, 2011; in the data active = inhibition above about 35%, passing the limit was not always enough; inconclusive = no clear call, values can overlap the other calls; also: plate controls were buffer without enzyme for full effect and enzyme alone for no effect
# Vc quorum ag = inducers of Vibrio cholerae quorum light production without autoinducers, primary screen, BH1578 luxS cqsA deficient, single point | activation, % at 18.7 µM | V. cholerae BH1578 lux reporter, luminescence, 6 h | AID 588436, 2011 | actives 0.16% (n = 350,000); in the data active = activation mostly above about 9.7%, no sharp cut-off; inconclusive = no clear call, values can overlap the other calls; inactive = mostly below about 3.7%
# Autofluor counter = counter-screen for toxin protease inhibitors: compound fluorescence; compound autofluorescence counterscreen, microsphere flow cytometry; active compounds read high; AID 624483; fluorescence intensity (concentration not given with the values); actives 3.1% (n = 360,000); in the data active = fluorescence intensity above about 16000; inconclusive = no clear call, values can overlap the other calls
# MazF activator = activators of E. coli MazEF toxin-antitoxin RNase, primary screen, biochemical, fluorescence, uHTS; actives 0.32% (n = 350,000); FAM/BHQ RNA-DNA oligo cleavage fluorescence, 5 h; activation, % at 20 µM; Endoribonuclease toxin MazF (Escherichia coli (strain K12)), P0AE70; in the data active = activation above about 50%
# Anthrax LF prot = Bacillus anthracis LF protease inhibitors, primary screen, biochemical, multiplex microsphere, MLPCN library; inhibition, % at 10 µM; multiplex microsphere protease cleavage assay; actives 0.12% (n = 360,000); AID 588501, 2011; Lethal factor (Bacillus anthracis), P15917; also: plate controls were buffer without enzyme for full effect and enzyme alone for no effect
# Target sequence (P15917 whole entry, looked up): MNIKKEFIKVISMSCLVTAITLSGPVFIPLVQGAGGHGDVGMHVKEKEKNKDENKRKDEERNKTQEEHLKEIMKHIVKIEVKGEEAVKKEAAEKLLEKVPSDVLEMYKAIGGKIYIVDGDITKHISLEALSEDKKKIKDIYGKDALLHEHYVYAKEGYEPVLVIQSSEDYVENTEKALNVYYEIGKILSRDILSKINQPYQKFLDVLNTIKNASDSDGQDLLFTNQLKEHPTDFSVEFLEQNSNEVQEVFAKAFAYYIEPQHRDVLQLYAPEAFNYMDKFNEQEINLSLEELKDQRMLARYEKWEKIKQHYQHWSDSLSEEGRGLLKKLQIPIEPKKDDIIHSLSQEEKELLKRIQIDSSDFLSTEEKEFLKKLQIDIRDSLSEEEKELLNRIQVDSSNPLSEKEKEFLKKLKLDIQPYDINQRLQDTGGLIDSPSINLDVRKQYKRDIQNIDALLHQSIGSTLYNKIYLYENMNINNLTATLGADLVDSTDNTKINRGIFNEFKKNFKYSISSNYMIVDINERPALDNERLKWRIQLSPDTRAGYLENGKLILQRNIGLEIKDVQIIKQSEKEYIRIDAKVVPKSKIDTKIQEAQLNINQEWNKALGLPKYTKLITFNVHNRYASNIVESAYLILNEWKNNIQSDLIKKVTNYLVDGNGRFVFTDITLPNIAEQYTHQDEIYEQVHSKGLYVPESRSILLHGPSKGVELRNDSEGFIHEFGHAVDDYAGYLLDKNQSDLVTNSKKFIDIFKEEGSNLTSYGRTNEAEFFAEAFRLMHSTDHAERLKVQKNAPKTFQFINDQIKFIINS
# * marks the source's active call; other numbers are inactive results; i = inactive; ? = inconclusive; . = not tested or not shown. Rows were chosen to be rich in hits. Some 3.9% of all compounds tested hit in one or more screens of this group. Rule as the data show it, unless noted: active = inhibition above about 30%; inconclusive = no clear call, values can overlap the other calls; inactive = below that.
SMILES,BoNT-A LC inh2,BoNT-F LC inh,Vc quorum ag,Autofluor counter,MazF activator,Anthrax LF prot
Cc1ccc(-c2noc(C3CCCN(C(=O)c4c(F)cccc4F)C3)n2)cc1 (centres undefined),1.9,3.9,i,21313*,-3.5,-7.2
CCOc1ccc(NC(=O)c2ccc(N3CC4CC(C3)c3cccc(=O)n3C4)c(NC(=O)CCN3CCOCC3)c2)cc1 (centres undefined),0.9,1.3,-0.5,5776,12.5,-0.6
CCc1ccc(N2CC(C(=O)OCC(=O)Nc3ccc(C(C)=O)cc3)CC2=O)cc1 (centres undefined),1.2,1.1,0.2,7918,-7.8,3.7
Cc1ccc(O)c(-c2cc3ccccc3[nH]2)c1,0.1,-3.5,-5.3,23551*,1.9,-6.8
CCOC(=O)c1ccc(NC(=S)N(CCN2CCCCCC2)Cc2cccs2)cc1,-0.8,-2.8,-0.2,4997,4.1,-8.5
Cc1ccc(S(=O)(=O)NCC(=O)N2CCOCCOCCOCC2)cc1,-5.1,-2.2,-0.3,3780,-14.7,-4.4
COc1ccc(CCNC(=O)CSc2nnc(Cn3c(=O)sc4ccccc43)n2C)cc1OC,?,-1.6,i,24341*,3.6,-0.4
CN(c1ccc(C(=O)NCc2ccc3c(c2)OCO3)cc1)S(=O)(=O)c1ccccc1,-1.9,-5.9,-1.2,4881,0.6,0.9
CC1=C(C(=O)N2CCCCCC2)CC(CC(=O)NC2CCCC2)C(=O)N1Cc1ccc(F)cc1 (centres undefined),0.2,-0.4,.,5275,.,-12.4
Cc1c(C(=O)NN2CCOCC2)oc2c1ccc1ccccc12,-0.3,-2.8,i,4261,2.7,-3.7
COc1ccccc1Cc1c(-c2ccco2)nc2cc(C)c(Br)c(C)n12,8.8,-22.0,.,4727,.,-10.3
CCOC(=O)N1CCN(C(=O)CSc2ccc3nnc(CCNC(=O)c4ccc(OC)cc4)n3n2)CC1,.,.,-0.5,.,0.0,.
COc1ccc(C2NC(c3ccc(OC)cc3OC)C(C)C(=O)C2C)c(OC)c1 (centres undefined),0.6,1.7,-1.9,4264,7.4,-7.0
CCCCn1c(N)c(N(CCOC)C(=O)CCS(=O)(=O)c2ccc(C)cc2)c(=O)[nH]c1=O,-0.1,3.3,i,3975,-0.6,3.3
C/C(=N\NC(=O)c1cc2ccccc2cc1O)c1ccc(C)o1,0.4,-10.0,-0.4,5704,5.0,-0.4
COc1ccc(C2c3c(oc4ccccc4c3=O)C(=O)N2Cc2ccncc2)cc1OC (centres undefined),.,.,.,.,7.0,.
Cc1cc(NC(=O)C2CC(=O)N(c3ccccc3Cl)C2)no1 (centres undefined),1.1,1.9,-4.5,5669,10.6,1.1
O=C(Cc1ccc(Cl)cc1)Nc1ccccc1C(=O)N1CCCC1,0.2,-3.8,-0.3,4437,-2.7,1.0
Cc1ccc(CNC(=O)CCC(=O)c2cccs2)cc1,1.8,1.5,i,22864*,7.3,-0.7
Cc1ccc(S(=O)(=O)NCc2cccnc2)cc1C(=O)N1CCCC1,-1.6,-3.4,0.5,4909,7.4,-3.7
CCCNC(=O)Cn1c(=O)/c(=C/c2ccc(-c3cccc([N+](=O)[O-])c3)o2)s/c1=C\C(=O)C(C)(C)C,9.7,8.3,i,4302,54.2*,8.2
Cc1ccc(C)c(NC(=O)CSc2nnc(-c3ccncc3)n2N)c1,-5.1,-5.0,-2.0,21109*,-6.4,-0.3
Cn1nc(C(F)(F)F)cc1-c1ccc(/C=C(\C#N)C(=O)c2ccccc2)s1,3.8,16.8,-0.5,4129,781.5*,?
Cc1ncsc1C(=O)Nc1nc2c(s1)CC(C)CC2 (centres undefined),-0.6,-2.0,-1.0,16464*,-1.7,-6.0
COc1ccc(C)cc1NC(=O)CCCN1C(=O)C(c2ccccc2)Oc2cccnc21 (centres undefined),0.0,1.2,i,4186,-5.4,0.2
SMILES,BoNT-A LC inh2,BoNT-F LC inh,Vc quorum ag,Autofluor counter,MazF activator,Anthrax LF prot
COc1ccc2cc(C3(C)NC(=O)N(CC(=O)NCc4ccco4)C3=O)ccc2c1 (centres undefined),1.3,0.9,i,21910*,2.9,-1.7
COc1cc(OC)c(C2C(C(=O)N3CCOCC3)=C(C)NC3=C2C(=O)CC(C)(C)C3)cc1OC (centres undefined),1.5,3.6,-0.2,8576,5.1,4.8
O=C(Cn1cccc1)N1CCc2ccccc21,-4.5,-9.7,-1.7,17880*,11.0,-3.9
CCOc1ccc(N(CC)S(=O)(=O)c2ccc3c(c2)oc(=O)n3C)cc1,-2.4,-5.1,-11.4,17539*,0.4,-4.8
CC(C)CN(C(=O)COC(=O)c1ccc(Br)o1)c1c(N)n(Cc2ccccc2)c(=O)[nH]c1=O,-2.6,12.8,-0.3,?,-4.6,3.3
CCCCN(C=O)c1c(CC)nc2c(OCc3ccc(Cl)cc3)cccn12,-0.2,-6.2,-0.2,3767,.,-5.4
O=C(c1ccccc1)N1N=C(C(F)(F)F)CC1(O)c1ccccc1 (centres undefined),-0.2,-10.9,-0.8,3136,8.0,38.5*
COc1ccccc1CC(=O)Nc1cc2oc3ccccc3c2cc1OC,4.7,34.5*,-1.0,3972,0.1,3.0
COc1ccc(-c2csc(-c3cc4ccccc4oc3=N)n2)cc1,39.4*,3.7,i,2740,5.1,16.1
COc1ccccc1N1CCN(Cc2ccc(Br)o2)CC1,1.8,0.9,i,22305*,2.7,-2.6
CNC(=O)C1CCC(=O)N1Cc1ccccc1Cl (centres undefined),-0.3,-0.7,-0.1,23165*,3.9,-1.6
CCOc1ccccc1N1CCN(Cc2ccc(OC)c(OC)c2OC)CC1,?,4.8,i,21368*,-2.2,-4.0
Cc1ccc(N(CC(=O)N2CCn3c2nc2ccccc23)S(=O)(=O)c2c(C)n[nH]c2C)cc1,-2.8,-0.2,-3.0,17135*,3.0,-6.7
Cc1ccc(C(=O)/C=C/c2ccc(-c3ccc(C)cc3)o2)cc1,40.9*,3.0,i,2666,-31.6,14.2
OC1c2c(F)cccc2N=C2CCCCN21 (centres undefined),0.2,2.4,-0.1,3851,.,1.9
CCc1ccc(N(C(=O)CNC(=O)c2ccco2)C(C(=O)NCC2CCCO2)c2ccccc2)cc1 (centres undefined),-0.5,-3.3,-0.8,2060,12.6,1.4
CC(C)C[C@H]1CN(CCCC[C@@H]2CNC(=O)C(=O)N2CC2CCCCC2)C(=O)C(=O)N1CCC1CCCCC1,-0.1,2.3,.,5490,.,6.6
COc1ccc(C(CNC(=O)c2ccc(OCc3c(C)noc3C)cc2)N2CCCC2)cc1 (centres undefined),-5.2,6.9,-7.1,17256*,0.1,-1.8
CCOC(=O)c1c(CN2CCN(CCO)CC2)n(C)c2cc(Br)c(OC)cc12,0.2,-2.1,-0.4,23678*,0.1,-1.0
CCc1ccccc1N1CCN(S(=O)(=O)c2cc(OC)ccc2OC)CC1,?,-2.2,i,23647*,-2.0,-5.9
CCCNc1cc(C)c(C#N)c2nc3ccccc3n12,-0.2,0.7,i,3286,9.6,-6.7
CCOC(=O)N1CCN(C(=O)C2CC(=O)N(c3ccc(C)cc3)C2)CC1 (centres undefined),-0.6,-5.3,i,5840,-2.0,-2.7

# Source: PubChem BioAssay
